Assay results from PubChem BioAssay (EPA / NIEHS).
The source made the active and inactive calls. How the source made its calls: active means hit-call score of the fitted dose curve at least 0.9, where 1 is the maximum; inactive means score below 0.9.

Experiments:
[1] = ATG_CRE_CIS: Attagene CIS-FACTORIAL HepG2 Assay for human cAMP Responsive Element (CRE) binding protein 3 (AID 2282926); settings: HepG2 CRE cis-reporter, Attagene multiplexed mRNA; actives raise or lower the signal
Summary of the method: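 Human liver HepG2, transient MRTU transfection, 24 h compound exposure. Total RNA → oligo(dT) RT → PCR → 6-FAM primer extension → HpaI cut → CE. Activity called both directions vs DMSO.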

[2] = target: CCAAT/enhancer-binding protein beta (Homo sapiens) (UniProt P17676); experiment: ATG_C_EBP_CIS: Attagene CIS-FACTORIAL HepG2 Assay for human CCAAT/Enhancer Binding Protein (C/EBP) beta (AID 2282927); settings: HepG2 Attagene cis-factorial transcription factor reporter; actives raise or lower the signal
Summary of the method: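 Following a 24 h incubation with test chemical, transfected HepG2 cells yielded RNA whose reporter transcripts were quantified by RT-PCR and fluorescent capillary electrophoresis, with DMSO serving as baseline for bidirectional fitting.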

[3] = ATG_CMV_CIS: Attagene CIS-FACTORIAL HepG2 Assay for human CMV (Internal Marker) (AID 2282928); settings: HepG2 CMV promoter reporter, transcription factor profiling; actives raise or lower the signal;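 further: endpoint acts as a background internal control marker rather than a target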
Summary of the method: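 HepG2 cells transiently transfected with multiple cis-regulated reporter units; 24 h compound exposure. Reporter mRNA quantified by RT-PCR, 6-FAM primer-extension labeling, HpaI digestion and capillary electrophoresis; bidirectional fitting against DMSO baseline.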

[4] = ATG_DR4_LXR_CIS: Attagene CIS-FACTORIAL HepG2 Assay for human Liver X Receptor (LXR), DR4 submotif (AID 2282929); settings: HepG2 Attagene DR4 cis-reporter, mRNA transcription; actives raise or lower the signal
Summary of the method: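 Cells were transfected with multiple reporter transcription units, exposed to chemicals for 24 hours, then lysed for RNA. Reporter mRNA induction was measured by RT-PCR with capillary electrophoresis detection and fitted in both directions relative to DMSO.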

[5] = ATG_AP_1_CIS: Attagene CIS-FACTORIAL HepG2 Assay for human Activator Protein 1 (AP-1) (AID 2282931); settings: HepG2 Attagene cis-factorial AP-1 reporter mRNA; actives raise or lower the signal
Summary of the method: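 Endogenous transcription-factor activity in human HepG2 liver cells is read through a cis-promoter reporter transcript, sampled 24 h after dosing. Detection uses RT-PCR with capillary electrophoresis; values come from bidirectional fitting relative to DMSO.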

[6] = ATG_AP_2_CIS: Attagene CIS-FACTORIAL HepG2 Assay for human Activator Protein 2 (AP-2) (AID 2282932); settings: HepG2 AP-2 cis-reporter, Attagene transcription factor profiling; actives raise or lower the signal
Summary of the method: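 HepG2 cells were transiently transfected with multiple cis-promoter reporter transcription units and dosed for 24 h. Reporter mRNA was measured by RT-PCR with capillary electrophoresis fluorescence; bidirectional fits relative to DMSO baseline.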

[7] = ATG_BRE_CIS: Attagene CIS-FACTORIAL HepG2 Assay for human Bone Morphogenetic Protein (BMP) Response Element (BRE) (AID 2282933); settings: HepG2 BMP response element reporter, Attagene transcription factor profiling; actives raise or lower the signal
Summary of the method: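 Read-out: reporter mRNA induction quantified by RT-PCR and capillary electrophoresis after 24 h chemical exposure of transfected HepG2 cells. Endogenous factor activity on the BMP response element; gain or loss fitted against DMSO baseline.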

[8] = target: Retinoic acid receptor alpha (Homo sapiens) (UniProt P10276); experiment: ATG_DR5_RAR_CIS: Attagene CIS-FACTORIAL HepG2 Assay for human Retinoic Acid Receptor Alpha (RARE), DR5 submotif (AID 2282934); settings: HepG2 Attagene cis-factorial RARE DR5 reporter, mRNA; actives raise or lower the signal;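 on AC50: reporter responds to endogenous RAR alpha beta and gamma in HepG2 not RARA alone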
Summary of the method: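 Endpoint fitted in both directions relative to DMSO as negative control. It reflects DR5 cis-element reporter mRNA induction in transiently transfected HepG2 cells, measured 24 h after dosing through RT-PCR and fluorescent capillary electrophoresis.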

[9] = target: Transcription factor E2F1 (Homo sapiens) (UniProt Q01094); experiment: ATG_E2F_CIS: Attagene CIS-FACTORIAL HepG2 Assay for human E2F Transcription Factor 1 (AID 2282935); settings: HepG2 Attagene cis-reporter, E2F reporter RNA transcripts; actives raise or lower the signal
Summary of the method: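 HepG2 cells transiently transfected with multiplexed cis-element reporter units, dosed for 24 h. Reporter mRNA measured by RT-PCR, 6-FAM primer-extension labeling, HpaI digestion and capillary electrophoresis; bidirectional fit versus DMSO baseline.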

[10] = ATG_E_Box_CIS: Attagene CIS-FACTORIAL HepG2 Assay for human Enhancer Box (E-box) (AID 2282936); settings: HepG2 E-box cis-reporter transcription, actives raise or lower the signal
Summary of the method: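 HepG2 cells transiently transfected with multiplexed cis-element reporter units sensing endogenous transcription factor activity; 24 h compound exposure. Reporter mRNA measured by RT-PCR, 6-FAM primer extension, HpaI digestion and capillary electrophoresis; bidirectional fit versus DMSO.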

[11] = ATG_M_61_CIS: Attagene CIS-FACTORIAL HepG2 Assay for M61 Transcription Factor (Internal Marker) (AID 2282937); settings: HepG2 Attagene CIS-FACTORIAL M61 internal marker reporter; actives raise or lower the signal
Summary of the method: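 Cells were transfected with reporter units under cis-regulatory promoters, treated with chemicals for 24 h, then lysed for RNA. Reporter transcripts were quantified by RT-PCR and capillary electrophoresis, and activity was fitted bidirectionally against DMSO.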

[12] = ATG_EGR_CIS: Attagene CIS-FACTORIAL HepG2 Assay for human Early Growth Response 1 (EGR1) (AID 2282938); settings: HepG2 Attagene CIS-FACTORIAL EGR reporter mRNA; actives raise or lower the signal
Summary of the method: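 Endogenous TF activity in HepG2 liver cells was gauged through cis-promoter reporter constructs transiently transfected. After 24 h dosing, reporter mRNA was quantified by RT-PCR and capillary electrophoresis, and curves fitted in both directions versus DMSO.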

[13] = ATG_Ets_CIS: Attagene CIS-FACTORIAL HepG2 Assay for human Erythroblast Transformation Specific (ETS) (AID 2282941); settings: HepG2 ETS cis-reporter transcription, actives raise or lower the signal
Summary of the method: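 HepG2 cells transiently transfected with cis-promoter reporter transcription units were dosed for 24 h; reporter mRNA was measured by RT-PCR, 6-FAM primer extension, HpaI digestion and capillary electrophoresis, with bidirectional fitting against DMSO baseline.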

[14] = target: Hepatocyte nuclear factor 3-beta (Homo sapiens) (UniProt Q9Y261); experiment: ATG_FoxA2_CIS: Attagene CIS-FACTORIAL HepG2 Assay for human Forkhead box A2 (FOXA2) (AID 2282942); settings: HepG2 cis-reporter transcription factor activity, 24 h; actives raise or lower the signal
Summary of the method: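 Endogenous transcription factor activity was read in HepG2 cells carrying transiently transfected cis-promoter reporter units. After 24 h dosing, reporter mRNA was quantified by RT-PCR and capillary electrophoresis, and values fitted bidirectionally versus DMSO.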

[15] = ATG_FoxO_CIS: Attagene CIS-FACTORIAL HepG2 Assay for human Forkhead box O (FoxO) (AID 2282943); settings: HepG2 Attagene cis-reporter, FoxO element, mRNA; actives raise or lower the signal
Summary of the method: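 Values reflect reporter mRNA induction or loss in HepG2 cells 24 h post-dosing, fitted bidirectionally with DMSO as negative control and baseline. Detection used RT-PCR and fluorescence capillary electrophoresis.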

[16] = ATG_GATA_CIS: Attagene CIS-FACTORIAL HepG2 Assay for human GATA Binding Protein (AID 2282944); settings: HepG2 GATA cis-element reporter, Attagene multiplex mRNA; actives raise or lower the signal
Summary of the method: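 Read-out: fluorescent reporter mRNA fragments resolved by capillary electrophoresis after RT-PCR. Human liver HepG2 cells carried transiently transfected cis-regulated reporter constructs; chemicals incubated 24 h; gain or loss of signal fitted relative to DMSO.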

[17] = ATG_GLI_CIS: Attagene CIS-FACTORIAL HepG2 Assay for human Zinc Finger Protein GLI1 (AID 2282945); settings: HepG2, Attagene cis-factorial reporter mRNA, GLI element; actives raise or lower the signal
Summary of the method: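 HepG2 cells transiently transfected with cis-promoter multiplexed reporter units report endogenous transcription factor activity. After 24 h chemical exposure, reporter mRNA was quantified by RT-PCR, 6-FAM labelling, HpaI digestion and capillary electrophoresis, with bidirectional fitting against DMSO.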

[18] = target: Aryl hydrocarbon receptor (Homo sapiens) (UniProt P35869); experiment: ATG_Ahr_CIS: Attagene CIS-FACTORIAL HepG2 Assay for human Aryl Hydrocarbon Receptor (Ahr) (AID 2282930); settings: HepG2 AhR cis-factorial reporter transcription; actives raise or lower the signal
Summary of the method: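 Values derive from bidirectional fitting against DMSO negative control. Underlying signal: cis-element reporter mRNA in transiently transfected HepG2, harvested 24 h post-dose and measured by RT-PCR plus capillary electrophoresis.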

[19] = ATG_M_19_CIS: Attagene CIS-FACTORIAL HepG2 Assay for M19 Transcription Factor (Internal Marker) (AID 2282939); settings: HepG2 Attagene CIS-FACTORIAL M19 internal marker reporter; actives raise or lower the signal
Summary of the method: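 Readout: fluorescent reporter-transcript fragments by capillary electrophoresis after RT-PCR. Human HepG2 liver cells carried transfected MRTU constructs reporting endogenous transcription-factor activity; exposure 24 h. Gain or loss of signal fitted relative to DMSO.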

Measured: AC50

Sequence of Retinoic acid receptor alpha (Homo sapiens) (P10276 whole entry, looked up): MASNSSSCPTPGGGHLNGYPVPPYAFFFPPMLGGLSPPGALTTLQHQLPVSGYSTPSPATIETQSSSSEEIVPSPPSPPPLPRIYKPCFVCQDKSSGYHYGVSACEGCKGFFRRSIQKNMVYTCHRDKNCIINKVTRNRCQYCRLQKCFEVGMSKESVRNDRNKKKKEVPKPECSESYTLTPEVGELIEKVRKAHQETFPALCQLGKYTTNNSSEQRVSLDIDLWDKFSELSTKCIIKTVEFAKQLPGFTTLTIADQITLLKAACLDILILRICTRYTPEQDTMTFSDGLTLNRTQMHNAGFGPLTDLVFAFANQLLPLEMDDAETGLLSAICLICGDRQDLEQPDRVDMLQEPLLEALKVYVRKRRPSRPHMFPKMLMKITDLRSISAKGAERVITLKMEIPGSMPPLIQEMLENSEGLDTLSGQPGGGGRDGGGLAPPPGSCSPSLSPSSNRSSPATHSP
Sequence of Aryl hydrocarbon receptor (Homo sapiens) (P35869 whole entry, looked up): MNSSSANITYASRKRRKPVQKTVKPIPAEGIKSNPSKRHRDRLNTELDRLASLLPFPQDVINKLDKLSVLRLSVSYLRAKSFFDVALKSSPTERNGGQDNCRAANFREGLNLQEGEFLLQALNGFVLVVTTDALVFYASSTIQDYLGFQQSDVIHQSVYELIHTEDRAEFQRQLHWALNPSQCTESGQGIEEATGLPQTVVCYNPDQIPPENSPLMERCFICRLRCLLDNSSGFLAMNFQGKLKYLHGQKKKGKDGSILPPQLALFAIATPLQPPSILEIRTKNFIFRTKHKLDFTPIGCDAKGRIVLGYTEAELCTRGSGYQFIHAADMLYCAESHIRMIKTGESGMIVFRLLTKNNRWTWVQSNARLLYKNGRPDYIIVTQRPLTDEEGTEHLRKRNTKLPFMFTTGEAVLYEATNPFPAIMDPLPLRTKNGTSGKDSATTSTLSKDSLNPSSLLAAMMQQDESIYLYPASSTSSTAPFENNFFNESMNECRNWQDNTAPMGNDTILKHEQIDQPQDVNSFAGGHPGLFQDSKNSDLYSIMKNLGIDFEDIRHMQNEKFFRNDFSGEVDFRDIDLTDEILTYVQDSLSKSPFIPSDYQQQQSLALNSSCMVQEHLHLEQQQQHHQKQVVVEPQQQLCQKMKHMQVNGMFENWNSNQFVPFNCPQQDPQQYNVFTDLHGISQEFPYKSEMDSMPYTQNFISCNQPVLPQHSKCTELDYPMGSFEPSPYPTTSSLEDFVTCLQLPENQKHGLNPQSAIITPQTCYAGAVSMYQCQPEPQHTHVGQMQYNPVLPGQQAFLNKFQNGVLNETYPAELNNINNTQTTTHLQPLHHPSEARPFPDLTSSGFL
Sequence of Transcription factor E2F1 (Homo sapiens) (Q01094 whole entry, looked up): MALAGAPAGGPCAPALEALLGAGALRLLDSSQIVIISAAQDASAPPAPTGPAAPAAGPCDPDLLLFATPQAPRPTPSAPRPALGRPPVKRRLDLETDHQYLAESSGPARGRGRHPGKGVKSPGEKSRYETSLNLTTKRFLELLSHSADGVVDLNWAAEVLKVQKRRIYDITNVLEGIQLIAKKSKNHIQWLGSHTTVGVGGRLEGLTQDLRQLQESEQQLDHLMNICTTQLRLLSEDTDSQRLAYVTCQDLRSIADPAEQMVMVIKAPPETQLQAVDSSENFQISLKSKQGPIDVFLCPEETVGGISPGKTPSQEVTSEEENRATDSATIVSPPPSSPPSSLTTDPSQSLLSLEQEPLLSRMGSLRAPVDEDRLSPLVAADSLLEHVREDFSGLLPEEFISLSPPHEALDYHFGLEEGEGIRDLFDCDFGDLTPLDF
Sequence of Hepatocyte nuclear factor 3-beta (Homo sapiens) (Q9Y261 whole entry, looked up): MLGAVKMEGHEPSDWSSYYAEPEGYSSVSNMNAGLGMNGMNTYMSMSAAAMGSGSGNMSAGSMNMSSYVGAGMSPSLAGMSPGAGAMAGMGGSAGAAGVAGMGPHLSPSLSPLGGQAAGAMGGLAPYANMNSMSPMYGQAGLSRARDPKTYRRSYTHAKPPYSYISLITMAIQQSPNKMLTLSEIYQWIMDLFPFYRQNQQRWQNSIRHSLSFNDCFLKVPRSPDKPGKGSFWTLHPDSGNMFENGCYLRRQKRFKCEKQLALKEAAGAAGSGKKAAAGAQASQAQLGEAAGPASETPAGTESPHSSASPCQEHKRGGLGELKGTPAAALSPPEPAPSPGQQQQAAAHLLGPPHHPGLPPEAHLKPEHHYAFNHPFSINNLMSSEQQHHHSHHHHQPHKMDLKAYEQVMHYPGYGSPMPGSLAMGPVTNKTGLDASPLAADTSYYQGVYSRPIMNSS
Sequence of CCAAT/enhancer-binding protein beta (Homo sapiens) (P17676 whole entry, looked up): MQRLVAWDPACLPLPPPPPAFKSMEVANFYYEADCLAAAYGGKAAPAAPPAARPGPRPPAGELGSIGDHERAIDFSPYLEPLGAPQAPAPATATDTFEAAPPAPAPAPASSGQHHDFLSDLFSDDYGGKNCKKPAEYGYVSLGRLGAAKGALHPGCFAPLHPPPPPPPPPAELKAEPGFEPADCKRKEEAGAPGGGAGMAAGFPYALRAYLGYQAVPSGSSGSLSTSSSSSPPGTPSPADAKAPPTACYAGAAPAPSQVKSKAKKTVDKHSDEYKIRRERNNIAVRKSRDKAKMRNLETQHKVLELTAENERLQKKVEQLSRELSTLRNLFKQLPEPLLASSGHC

CC(C)(C)C1=CC(=O)C(C(C)(C)C)=CC1=O
active: [3] 87.6 µM | [4] 50 µM | [8] 26.8 µM | [12] 50 µM | [13] 36.6 µM | [15] 50 µM | [16] 68.3 µM | [17] 81.7 µM
not listed: [18] | [19]
inactive: all other assays above

CS(=O)(=O)c1ccc(Cl)cc1
not listed: [5] | [8]
inactive: all other assays above

O=C(Nc1ccc([N+](=O)[O-])cc1)Nc1ccc([N+](=O)[O-])cc1 (tested in a mixture with another compound)
active: [18] 35.1 µM
not listed: [5] | [7] | [9]
inactive: all other assays above

CCCCCC(C=O)=Cc1ccccc1
not listed: [5] | [19]
inactive: all other assays above

CCN(CC)C(=O)N(CC)CC
not listed: [7] | [9] | [18] | [19]
inactive: all other assays above

CC(O)C1CCCCC1 (stereo not given)
not listed: [18]
inactive: all other assays above

CC(=O)c1ccccn1
not listed: [18]
inactive: all other assays above

Cc1cc(CCC(=O)OCCOCCOCCOC(=O)CCc2cc(C)c(O)c(C(C)(C)C)c2)cc(C(C)(C)C)c1O
not listed: [5] | [8]
inactive: all other assays above

CN(C)CCOc1ccc(/C(=C(/CCCl)c2ccccc2)c2ccccc2)cc1
active: [4] 1.99 µM
not listed: [5] | [14]
inactive: all other assays above

C=CC(C)C#N (stereo not given)
not listed: [18]
inactive: all other assays above

CCc1cc(Cc2cc(CC)cc(C(C)(C)C)c2O)c(O)c(C(C)(C)C)c1
active: [1] 19.1 µM | [4] 14.8 µM | [7] 4.81 µM | [8] 2.28 µM | [12] 18.5 µM | [17] 17.1 µM
not listed: [5]
inactive: all other assays above

CCC1(C)NC(=O)NC1=O (stereo not given)
not listed: [5] | [7] | [8] | [9]
inactive: all other assays above

NCc1ccco1
not listed: [7] | [18]
inactive: all other assays above

CC(=O)c1c(C)c([N+](=O)[O-])c(C(C)(C)C)c([N+](=O)[O-])c1C
active: [8] 1.6 µM
not listed: [18] | [19]
inactive: all other assays above

CCC(=O)O[C@@H]1C[C@H]2CC[C@]1(C)C2(C)C
not listed: [18]
inactive: all other assays above
